Experimental data published in PubChem BioAssay (NCATS).
Results filed as inconclusive are left out. Active and inactive are the calls of the source. The call rests on the fitted dose curve; in most records, active means well fitted curve in the direction sought with a large enough effect; inconclusive means small, poorly fitted or top-dose-only effect, or another doubt; inactive means no such curve, though single readings can be large; an effect the other way counts as inactive or inconclusive.

Columns and labels:
[1] = Cell Viability - N2a (AID 540); settings: N2a mouse neuroblastoma cell viability; series mostly up to 92.2 µM; further: nearly all actives have a fitted effect of over 45% in size
In short: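 Luminescent ATP signal (CellTiter-Glo, 20 min at room temperature) served as the viability read-out after N2a cells were treated with compounds for 40 hours at 37 °C. Concentration-response data were fitted to the Hill equation for AC50.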

[2] = Cell Viability - NIH 3T3 (AID 541); settings: NIH 3T3 cell viability, qHTS; series mostly up to 92.2 µM; further: nearly all actives have a fitted effect of over 25% in size
In short: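 Luminescent ATP signal (CellTiter-Glo) served as the viability read-out after NIH 3T3 cells were exposed to compounds over a concentration range for 40 hr at 37 °C. Hill-equation modelling of concentration-response data gave AC50.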

[3] = Cell Viability - HUV-EC-C (AID 542); settings: HUV-EC-C endothelial cell viability, qHTS; series mostly up to 92.2 µM; further: nearly all actives have a fitted effect of over 35% in size
In short: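 qHTS cytotoxicity: HUV-EC-C, 1000 cells/well, 5 hr settle, compound 40 hr 37 °C, CellTiter-Glo, luminescence. AC50 via Hill equation.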

[4] = Cell Viability - H-4-II-E (AID 543); settings: H-4-II-E rat hepatoma viability; series mostly up to 92.2 µM; further: nearly all actives have a fitted effect of over 35% in size
In short: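 Luminescent ATP signal (CellTiter-Glo) served as the viability read-out, with cytotoxicity seen as a concentration-dependent ATP drop. Cells were treated for 40 hours in complete medium. AC50 values derive from Hill-equation modelling.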

[5] = Cell Viability - SH-SY5Y (AID 544); settings: SH-SY5Y neuroblastoma cell viability; series mostly up to 92.2 µM; further: nearly all actives have a fitted effect of over 55% in size
In short: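 Luminescent ATP read-out (CellTiter-Glo) measures loss of viable SH-SY5Y neuroblastoma cells after 40 hr compound exposure at 37 °C. AC50 values derive from standard Hill modelling of qHTS concentration-response data.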

[6] = Cell Viability - Renal Proximal Tubule (AID 545); settings: renal proximal tubule cells viability, primary cells of rat origin; series mostly up to 91.7 µM; further: nearly all actives have a fitted effect of over 40% in size
In short: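 Rat renal proximal tubule primary cells, 1000/well, exposed to compounds for 40 hr at 37 °C in complete medium; cellular ATP read by CellTiter-Glo luminescence. AC50 from concentration-response fitted with standard Hill equation.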

[7] = Cell Viability - Mesenchymal (AID 546); settings: mesenchymal cells viability, qHTS; series mostly up to 91.7 µM;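 further: cells exposed to compound for 40 hours before reading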
In short: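 Normal human renal glomerulus-derived kidney mesenchymal cells, 1000 per well in complete medium, were treated with compounds for 40 hr at 37 °C. Viability was read as intracellular ATP by CellTiter-Glo luminescence; AC50 values came from Hill-equation fits of qHTS concentration-response data.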

[8] = Cellular Toxicity (caspase-3) HepG2 (AID 654); settings: HepG2 caspase-3 activation, luminescence, 0% = DMSO only, 100% = tamoxifen; series mostly up to 92.2 µM;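 further: cells exposed to compound for 16 hours before reading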
In short: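 Cells plated 5 hr at 37 °C, compound added, incubated 16 hr at 37 °C. Caspase-Glo 3/7 reagent followed, 20 min at room temperature, then luminescence read. Activation scored as signal increase; AC50 from Hill fit.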

[9] = Cellular Toxicity (caspase-3) Jurkat (AID 655); settings: Jurkat caspase-3 activation, luminescence, DMSO = 0%, tamoxifen = 100%; series mostly up to 92.2 µM;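 further: cells exposed to compound for 16 h at 37 °C before reading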
In short: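 Jurkat cells (5000/well) in complete medium exposed 16 h at 37 C; caspase-3/7 activity read by Caspase-Glo luminescence after 20 min at room temperature. Normalized to DMSO and 100 uM tamoxifen; AC50 from Hill fits.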

[10] = Cellular Toxicity (caspase-3) HUV-EC-C (AID 656); settings: HUV-EC-C cells, caspase-3 activation (apoptosis), vehicle = 0, 100 µM tamoxifen = 100%; series mostly up to 92.2 µM
In short: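 HUV-EC-C cells (1000/well) in complete medium, compound-treated 16 h at 37 °C; caspase-3/7 activity read by Caspase-Glo 3/7 luminescence. Normalized to DMSO (basal) and 100 uM tamoxifen (100%); AC50 from Hill-equation concentration-response fits.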

[11] = Cellular Toxicity (caspase-3) SHSY5Y (AID 657); settings: SH-SY5Y caspase-3 activation, DMSO zero, 10 µM staurosporine = 100%; series mostly up to 91.7 µM
In short: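 SH-SY5Y human neuroblastoma cells, 1500/well, exposed to compound for 16 hours at 37 °C in complete medium. Caspase-3/7 activity read by Caspase-Glo luminescence after 1 hr at room temperature, normalized to DMSO and 10 uM staurosporine; AC50 from Hill fit.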

[12] = Cellular Toxicity (caspase-3) BJ (AID 658); settings: BJ fibroblasts, luminescence, normalized: DMSO 0%, staurosporine 100%; series mostly up to 91.7 µM
In short: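 Luminescent aminoluciferin-substrate cleavage reports caspase 3/7 activity in normal human BJ fibroblasts after 16 hr compound exposure at 37 °C. Normalized to DMSO (basal) and 10 uM staurosporine (100%); AC50 from Hill fit of concentration-response.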

[13] = Cellular Toxicity (caspase-3) MRC-5 (AID 659); settings: MRC-5 cells, luminescence, normalized: DMSO 0%, 10 µM staurosporine 100%; series mostly up to 91.7 µM
In short: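 Luminescence from caspase-cleaved aminoluciferin substrate (Caspase-Glo 3/7, 1 hr RT) reports caspase 3/7 activity in MRC-5 lung fibroblasts after 16 hr compound exposure. Normalized to DMSO basal and 10 uM staurosporine as 100%; AC50 from Hill fits.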

[14] = Cellular Toxicity (caspase-3) Mesangial (AID 660); settings: mesangial cells, normalized: DMSO 0%, 100 µM tamoxifen 100%; series mostly up to 91.7 µM;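 further: cells exposed to compound for 16 h before the caspase read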
In short: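 Mesangial cells, 1000/well, 5 h settle at 37 °C; compound 16 h, 37 °C; Caspase-Glo 3/7 reagent 20 min RT; luminescence. Norm.: DMSO = 0%, tamoxifen 100 uM = 100%. AC50, Hill fit.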

[15] = Cellular Toxicity (caspase-3) SK-N-SH (AID 661); settings: SK-N-SH caspase-3 activation, qHTS, DMSO as zero, staurosporine as full; series mostly up to 91.7 µM
In short: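 Human neuroblastoma SK-N-SH, 1500 cells/well, 5 hr pre-incubation, then compound 16 hr, 37 °C. Caspase-Glo 3/7 reagent, 1 hr RT, luminescence. Norm. to DMSO/10 uM staurosporine; Hill-fit AC50.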

[16] = Cellular Toxicity (caspase-3) H-4-II-E (AID 663); settings: H-4-II-E rat hepatoma, scaled: DMSO 0%, 100 µM tamoxifen 100%; series mostly up to 92.2 µM;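 further: cells exposed to compound for 16 hr before readout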
In short: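 Luminescence from caspase-cleaved aminoluciferin substrate, read 20 min after reagent addition, reports caspase 3/7 activation in rat H-4-II-E cells after 16 hr compound exposure. Normalized to DMSO (basal) and 100 uM tamoxifen (100%); AC50 from Hill fits.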

[17] = Cellular Toxicity (caspase-3) Hek293 (AID 664); settings: HEK293 caspase-3 activation, DMSO = 0%, 100 µM tamoxifen = 100%; series mostly up to 92.2 µM;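 further: cells exposed to compound for 16 h at 37 °C before readout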
In short: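 Cells plated, 5 hr at 37 °C; compounds added; 16 hr at 37 °C; Caspase-Glo 3/7 reagent, 20 min RT; luminescence read. Activation expressed relative to DMSO and 100 uM tamoxifen, AC50 by Hill model.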

Measured: outcome

Cc1cc(O)c2c(c1)C(=O)c1cccc(O)c1C2=O
inactive: all assays above
